The panel holds about 83,000 compounds, 20% with a hit somewhere; the sample as a whole holds those more often.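 Single-dose data. Exposure time 48 hours. Values below 10 considered active.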 Unmarked numbers belong to inactive results. Calls of active or inactive are those of the source.

Among the test systems are HCT-15 colon; HT29 colon; SNB-75 CNS; SNB-19 CNS; U251 CNS; PC-3 prostate; SK-MEL-5 melanoma; UACC-62 melanoma; LOX IMVI melanoma; SK-MEL-28 melanoma; SK-MEL-2 melanoma; EKVX NSCLC; SN12C renal; UO-31 renal; TK-10 renal; ACHN renal; CAKI-1 renal; A498 renal; CCRF-CEM leukemia; MOLT-4 leukemia.
Common to all, as to assay: NCI-60 one-dose screen, 48 h (100 = growth as untreated, 0 = no growth, -100 = all killed)
What all share (details): 10 µM unless noted

`NC(=O)c1cccc(-n2ccc3cc(NC(=O)Nc4ccc(N5CCOCC5)c(C(F)(F)F)c4)ccc32)n1`: the growth with HCT-15 colon was 10.4%; in the test with HT29 colon it was 4.89% (active); in the test with SNB-75 CNS, -24.4% (active); in the test with SNB-19 CNS it was 2.44% (active); in the test with U251 CNS, 0.717% (active); with PC-3 prostate, 5.77% (active). The growth in the test on SK-MEL-5 melanoma was -79.6% (active); in the test with UACC-62 melanoma, -16.1% (active); in the test with LOX IMVI melanoma, -10.9% (active); with SK-MEL-28 melanoma, -0.669% (active); in the test with SK-MEL-2 melanoma, 1.78% (active); with EKVX NSCLC it was 11.2%. The growth in the test with SN12C renal is 14.1%; in the test on UO-31 renal, 4.85% (active); in the test on TK-10 renal, -7.65% (active); in the test on ACHN renal, 11.6%; with CAKI-1 renal, 6.33% (active); with A498 renal, -57.1% (active). Further, the growth is 1.21% (active) with CCRF-CEM leukemia and -38.9% (active) with MOLT-4 leukemia.
Consider `CCN(CC)c1ccc(NC2=C(Cl)C(=O)c3nc(C)ccc3C2=O)cc1`, for which the growth with HCT-15 colon is -52.7% (active); in the test with HT29 colon, 104%; in the test on SNB-75 CNS it was 126%; in the test on SNB-19 CNS, 102%; in the test on U251 CNS, 94.3%; in the test with PC-3 prostate, 74.2%. For the same molecule, the growth is 79.3% in the test on SK-MEL-5 melanoma; 95.2% with UACC-62 melanoma; -71.6% (active) with LOX IMVI melanoma; 37.5% with SK-MEL-28 melanoma; 84.9% in the test with SK-MEL-2 melanoma; -5.94% (active) with EKVX NSCLC. The growth in the test with SN12C renal was 64%; in the test on UO-31 renal, -60% (active); in the test on TK-10 renal, 164%; in the test on ACHN renal it was -61.2% (active); in the test with CAKI-1 renal it was 51.7%; in the test on A498 renal it was 104%. The results for the growth in the test on CCRF-CEM leukemia and in the test with MOLT-4 leukemia were 0.0595% (active) and 0.296% (active), respectively.
`Nc1cc(-c2c[nH]c3ccc(Br)cc23)nc2cc(-c3c[nH]c4ccc(Br)cc34)nn12`: the growth is 2.64% (active) in the test on HCT-15 colon; -33.8% (active) in the test with HT29 colon; 41.9% in the test on SNB-75 CNS; 41.2% in the test on SNB-19 CNS; -47.8% (active) with U251 CNS; 14.5% in the test with PC-3 prostate. In addition, the growth in the test on SK-MEL-5 melanoma is 36.7%; with UACC-62 melanoma, 11.6%; with LOX IMVI melanoma, -52.8% (active); in the test on SK-MEL-28 melanoma, 49.9%; in the test with SK-MEL-2 melanoma it was -43.7% (active); in the test with EKVX NSCLC, 31.7%. For the same molecule, the growth with SN12C renal is 26.8%; in the test on UO-31 renal, 41.3%; with TK-10 renal, 35.7%; with ACHN renal it was 7.87% (active); in the test with CAKI-1 renal, 21.1%; in the test on A498 renal, 7.08% (active). In addition, the growth is 7.39% (active) with CCRF-CEM leukemia and -3.94% (active) in the test on MOLT-4 leukemia.
`CC1(C)CC[C@]23CC[C@]4(C)[C@H](CC[C@@H]5[C@@]6(C)CCCN(CO)C(C)(C)[C@@H]6CC[C@]54C)[C@H]2[C@H]1OC3`: the growth with HCT-15 colon was 7.34% (active); in the test on HT29 colon, 21%; in the test with SNB-75 CNS, 112%; in the test with SNB-19 CNS, 56.6%; in the test on U251 CNS it was 32.5%; with PC-3 prostate, 73.6%. Further, the growth with SK-MEL-5 melanoma was 100%; in the test with UACC-62 melanoma, 101%; with LOX IMVI melanoma, -80.9% (active); in the test on SK-MEL-28 melanoma, 103%; in the test on SK-MEL-2 melanoma, 98.4%; in the test on EKVX NSCLC, 90.9%. For the same molecule, the growth is 89.6% in the test with SN12C renal; 76.7% in the test on UO-31 renal; 129% with TK-10 renal; 96.7% with ACHN renal; 62.1% in the test on CAKI-1 renal; 107% in the test with A498 renal. Further, the growth in the test with CCRF-CEM leukemia is 58.5%; with MOLT-4 leukemia, 35.4%.
With `O=C(CSc1nnc(-c2ccc3nc(-c4ccccc4)[nH]c3c2)o1)Nc1ccc(C(=O)/C=C/c2ccccc2)cc1`, the growth in the test with HCT-15 colon was 110%; in the test on HT29 colon it was 108%; in the test on SNB-75 CNS, 113%; in the test with SNB-19 CNS, 99.9%; with U251 CNS, 98.2%; with PC-3 prostate, 106%. The growth was 98.3% in the test on SK-MEL-5 melanoma; 97.1% with UACC-62 melanoma; 97.3% in the test with LOX IMVI melanoma; 103% with SK-MEL-28 melanoma; 103% in the test with SK-MEL-2 melanoma; 106% with EKVX NSCLC. Besides, the growth in the test on SN12C renal is 98%; in the test with UO-31 renal, 87.4%; in the test with TK-10 renal, 110%; in the test on ACHN renal, 102%; in the test on CAKI-1 renal, 103%; in the test with A498 renal, 95.9%. In addition, the growth is 107% in the test with CCRF-CEM leukemia and 93.2% in the test on MOLT-4 leukemia.
Turning to `CCOC(=O)c1c(NC(=O)c2ccccc2C(F)(F)F)sc2c1CCC(=O)C2`, the growth with HCT-15 colon is 10.5%; with HT29 colon, 75.4%; with SNB-75 CNS, 65.4%; in the test with SNB-19 CNS, 18.6%; with U251 CNS, 17.5%; in the test on PC-3 prostate, 14.6%. The growth with SK-MEL-5 melanoma is -50.3% (active); in the test with UACC-62 melanoma, 13%; in the test on LOX IMVI melanoma, 3.5% (active); in the test with SK-MEL-28 melanoma, 80.1%; in the test on SK-MEL-2 melanoma it was 91.2%; with EKVX NSCLC, 32.2%. In addition, the growth with SN12C renal is 25.8%; in the test with UO-31 renal it was -1.08% (active); in the test with TK-10 renal, 91.1%; in the test with ACHN renal it was 6.88% (active); with CAKI-1 renal it was 21.1%; in the test on A498 renal, 85.2%. Further, the growth in the test on CCRF-CEM leukemia is 10.3%; in the test on MOLT-4 leukemia, 94.2%.
Consider `CCO/C=N/C1=C(C#N)C(c2ccc(F)cc2)c2sc3c(CC)cccc3c2O1` (stereo not given), for which the growth with HCT-15 colon is 12.6%; with HT29 colon, 10.1%; with SNB-75 CNS, 3.71% (active); in the test with SNB-19 CNS, 21.4%; with U251 CNS, 21.4%; with PC-3 prostate it was 13.6%. Further, the growth was 26.6% in the test on SK-MEL-5 melanoma; 16.1% in the test on UACC-62 melanoma; 14.7% in the test with LOX IMVI melanoma; 61% with SK-MEL-28 melanoma; 42.7% in the test with SK-MEL-2 melanoma; 49% in the test on EKVX NSCLC. Moreover, the growth in the test with SN12C renal was 22.9%; in the test with UO-31 renal, 32.2%; in the test with TK-10 renal, 63.9%; with ACHN renal, 28.4%; in the test on CAKI-1 renal, 36.4%; in the test on A498 renal it was -3.45% (active). For the same molecule, the growth is 13.1% in the test with CCRF-CEM leukemia and 19.8% with MOLT-4 leukemia.

The values above are taken from PubChem BioAssay (NCI).
